Among the data in PubChem BioAssay are composite z-score and z-score values, retold here.

Activity calls are given as the source filed them.

A short description of assay [1]: binders of probe aFSTL3 on microarray, primary screen, stem cell growth factor project, biochemical, small-molecule microarray, fluorescence 635/667 (AID 1064).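 Further: measures binding of the biotinylated anti-FSTL3 antibody to printed compounds.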 The note with it: higher = more signal.
Assay [2] in a line: binders from COS7 lysate, DM2A8 probe, primary screen, torsin A project, cell lysate, small-molecule microarray, fluorescence 635/667 (AID 1065). The note with it: higher = more signal, COS7 lysate expressing mutant human TOR1A.
Assay [3] is described as follows: binders of probe aFGF2 on microarray, primary screen, stem cell growth factor project, biochemical, small-molecule microarray, fluorescence 635/667 (AID 1067).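 Further: measures binding of biotinylated aFGF2 protein to printed compounds on slides; z-score merges feature fluorescence and signal-to-noise across triplicate slides.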 The note with it: higher = more signal.
A short description of assay [4]: binders of probe aFGF10 on microarray, primary screen, stem cell growth factor project, biochemical, small-molecule microarray, fluorescence 635/667 (AID 1071).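 Further: score merges 667 nm spot intensity and signal to noise from triplicate slides.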 As to conditions: higher = more signal.
Assay [5] has as its target Neurogenic locus notch homolog protein 2 (Homo sapiens) (UniProt Q04721). Put plainly: Notch2 binders on small-molecule microarrays, primary screen, biochemical, small-molecule microarray, 635 nm fluorescence, stem cell growth factors (AID 1073). The note with it: Notch2 binding, higher = more signal.
In assay [6] the target is Pro-neuregulin-1, membrane-bound isoform (Homo sapiens) (UniProt Q02297). Description: NRG1 binders on small-molecule microarrays, primary screen, psychiatric disease protein project, biochemical, small-molecule microarray, fluorescence 635/667 (AID 1075).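 Further: score combines 667 nm spot fluorescence with signal to noise.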 As to conditions: NRG1 binding, 635 nm fluorescence, higher = more signal.
For assay [7], the system named is Neuregulin-1 EGF-like domain. Description: binders of neuregulin-1 EGF-like domain, primary screen, biochemical, small-molecule microarray, 635 nm fluorescence (AID 1081).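 Further: binding of the protein to compounds printed on small-molecule microarray slides.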 The note with it: small-molecule microarray binding, higher = more signal.
Assay [8] in a line: FRG1 promoter luciferase signal modulators, primary screen, FRG1 inhibition for FSHD, cell-based, C2C12 myotubes, firefly/Renilla luciferase, luminescence (AID 1084). The note with it: higher = more signal, called active from +8 up or from −8 down.
A short description of assay [9]: binders of probe aFST on microarray, primary screen, stem cell growth factor project, biochemical, small-molecule microarray, fluorescence 635/667 (AID 1086).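 Further: score merges 667 nm fluorescence with signal-to-noise of each printed compound spot.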 As to conditions: higher = more signal.
Assay [10] in a line: binders of probe aHhip on microarray, primary screen, stem cell growth factor project, biochemical, small-molecule microarray, fluorescence 635/667 (AID 1087).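 Further: score merges spot fluorescence at 667nm with spot signal to noise ratio.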 As to conditions: higher = more signal.

Sequence of Neurogenic locus notch homolog protein 2 (Homo sapiens) (Q04721 whole entry, looked up, canonical isoform): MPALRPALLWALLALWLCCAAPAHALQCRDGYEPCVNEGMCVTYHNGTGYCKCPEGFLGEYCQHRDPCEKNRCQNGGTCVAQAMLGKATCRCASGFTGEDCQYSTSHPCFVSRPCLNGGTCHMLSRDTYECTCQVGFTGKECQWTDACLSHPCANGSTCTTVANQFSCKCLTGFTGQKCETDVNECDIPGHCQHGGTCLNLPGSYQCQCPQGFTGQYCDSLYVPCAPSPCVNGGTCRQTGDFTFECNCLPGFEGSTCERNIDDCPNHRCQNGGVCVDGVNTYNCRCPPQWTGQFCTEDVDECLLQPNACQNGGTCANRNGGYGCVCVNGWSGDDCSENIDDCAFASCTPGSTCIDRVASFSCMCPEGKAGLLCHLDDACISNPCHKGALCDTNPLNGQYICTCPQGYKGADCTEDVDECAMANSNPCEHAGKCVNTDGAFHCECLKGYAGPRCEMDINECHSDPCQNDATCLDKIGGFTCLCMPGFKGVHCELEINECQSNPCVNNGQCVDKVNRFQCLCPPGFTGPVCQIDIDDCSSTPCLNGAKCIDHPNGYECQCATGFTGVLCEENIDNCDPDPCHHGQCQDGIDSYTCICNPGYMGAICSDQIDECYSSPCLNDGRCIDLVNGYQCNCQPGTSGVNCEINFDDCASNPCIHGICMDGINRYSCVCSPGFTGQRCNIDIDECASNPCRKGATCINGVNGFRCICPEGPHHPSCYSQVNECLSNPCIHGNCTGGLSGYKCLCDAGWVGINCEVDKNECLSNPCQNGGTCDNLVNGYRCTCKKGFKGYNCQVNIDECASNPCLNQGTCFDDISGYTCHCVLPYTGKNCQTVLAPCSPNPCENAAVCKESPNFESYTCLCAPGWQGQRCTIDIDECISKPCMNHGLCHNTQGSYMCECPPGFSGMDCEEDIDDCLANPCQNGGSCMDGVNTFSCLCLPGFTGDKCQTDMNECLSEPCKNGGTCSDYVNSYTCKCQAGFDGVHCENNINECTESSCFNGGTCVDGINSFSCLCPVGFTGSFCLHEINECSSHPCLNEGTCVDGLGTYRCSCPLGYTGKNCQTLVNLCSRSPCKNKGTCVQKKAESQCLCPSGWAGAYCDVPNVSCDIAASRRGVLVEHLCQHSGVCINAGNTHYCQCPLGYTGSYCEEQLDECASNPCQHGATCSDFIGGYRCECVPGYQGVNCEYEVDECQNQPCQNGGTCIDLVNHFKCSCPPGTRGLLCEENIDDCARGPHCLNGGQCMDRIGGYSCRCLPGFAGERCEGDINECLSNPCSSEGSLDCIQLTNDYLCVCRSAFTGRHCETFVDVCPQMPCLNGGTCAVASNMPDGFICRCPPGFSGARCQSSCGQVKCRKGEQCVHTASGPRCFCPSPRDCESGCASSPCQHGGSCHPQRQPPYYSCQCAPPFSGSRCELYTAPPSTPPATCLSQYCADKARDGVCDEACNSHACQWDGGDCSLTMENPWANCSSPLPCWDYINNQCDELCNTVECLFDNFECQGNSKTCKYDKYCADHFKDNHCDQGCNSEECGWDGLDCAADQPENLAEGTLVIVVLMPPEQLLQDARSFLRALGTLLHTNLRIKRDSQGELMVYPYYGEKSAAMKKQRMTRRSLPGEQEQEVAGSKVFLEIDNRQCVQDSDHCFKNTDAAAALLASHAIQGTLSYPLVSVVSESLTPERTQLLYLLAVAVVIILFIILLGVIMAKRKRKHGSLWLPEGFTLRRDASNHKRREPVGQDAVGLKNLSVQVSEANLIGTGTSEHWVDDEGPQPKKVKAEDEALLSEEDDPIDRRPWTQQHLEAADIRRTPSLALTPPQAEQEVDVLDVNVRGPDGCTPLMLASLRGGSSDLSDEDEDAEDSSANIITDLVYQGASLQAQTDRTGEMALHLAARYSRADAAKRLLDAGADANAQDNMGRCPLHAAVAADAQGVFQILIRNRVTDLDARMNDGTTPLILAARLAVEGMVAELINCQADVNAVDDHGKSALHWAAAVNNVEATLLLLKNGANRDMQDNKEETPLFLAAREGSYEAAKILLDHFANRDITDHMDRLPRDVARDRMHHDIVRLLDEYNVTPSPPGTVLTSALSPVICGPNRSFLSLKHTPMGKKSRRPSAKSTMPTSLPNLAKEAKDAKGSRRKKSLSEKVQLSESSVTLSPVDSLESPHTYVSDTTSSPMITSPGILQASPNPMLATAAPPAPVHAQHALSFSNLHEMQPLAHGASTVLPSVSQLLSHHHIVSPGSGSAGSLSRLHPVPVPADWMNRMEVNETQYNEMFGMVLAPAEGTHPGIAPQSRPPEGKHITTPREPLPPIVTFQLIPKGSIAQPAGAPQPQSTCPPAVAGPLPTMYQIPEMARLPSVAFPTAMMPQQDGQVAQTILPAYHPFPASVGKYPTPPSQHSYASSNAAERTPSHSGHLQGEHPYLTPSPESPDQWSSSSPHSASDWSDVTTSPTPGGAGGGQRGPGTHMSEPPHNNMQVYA
Sequence of Pro-neuregulin-1, membrane-bound isoform (Homo sapiens) (Q02297 whole entry, looked up, the tested form may be a part, canonical isoform): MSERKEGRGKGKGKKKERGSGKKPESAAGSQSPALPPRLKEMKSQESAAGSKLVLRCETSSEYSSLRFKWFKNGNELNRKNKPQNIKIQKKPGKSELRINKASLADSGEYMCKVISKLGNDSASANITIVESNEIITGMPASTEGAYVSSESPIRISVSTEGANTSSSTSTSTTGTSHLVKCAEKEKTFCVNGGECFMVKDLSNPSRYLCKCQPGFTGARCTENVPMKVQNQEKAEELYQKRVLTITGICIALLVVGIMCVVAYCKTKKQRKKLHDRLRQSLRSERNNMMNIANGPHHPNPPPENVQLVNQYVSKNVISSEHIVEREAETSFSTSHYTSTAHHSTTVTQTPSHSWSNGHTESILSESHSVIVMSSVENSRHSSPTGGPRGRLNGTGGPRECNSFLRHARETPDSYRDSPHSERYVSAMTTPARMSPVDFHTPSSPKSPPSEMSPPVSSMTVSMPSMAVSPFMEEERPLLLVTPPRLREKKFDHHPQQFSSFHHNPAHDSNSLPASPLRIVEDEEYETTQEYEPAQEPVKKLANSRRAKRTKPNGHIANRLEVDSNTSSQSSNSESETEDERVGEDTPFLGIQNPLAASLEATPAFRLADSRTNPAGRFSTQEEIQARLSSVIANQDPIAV

For the molecule `CCOC(=O)CCN1C(=O)[C@H]2[C@H]3[C@H](O)[C@H](O)CC(=NOCC(C)C)[C@H]3CC[C@H]2C1=O`, the composite z-score is 0.185 in [1]; 0.0849 in assay [2]; -0.0232 in assay [3]; 0.125 in assay [4]; -0.131 in assay [5]; -0.312 in assay [6]. The values for the composite z-score in assay [7], in assay [9] and in assay [10] were 0.176, 0.349 and -0.264, respectively. Besides, the z-score in assay [8] was 0.813 (inactive).

As for `CCOC(=O)[C@H](Cc1ccccc1)NC(=O)CCC1CC(OC(=O)NCc2cccc3ccccc23)CC2(CCCC(COC(=O)NCc3cccc(C(F)(F)F)c3)O2)O1` (stereo not given in full), the composite z-score was -0.223 in assay [1]; -0.549 in assay [2]; -0.0934 in assay [3]; 0.19 in assay [4]; 0.211 in [5]; 0.567 in [6]. In addition, the composite z-score in assay [7] is 0.74; in assay [9], -0.143; in assay [10] it was -0.0645. In [8], the z-score was -1.05 (inactive).

In the case of `COC(=O)[C@@H]1CC[C@H](C)[C@@H](c2ccc(C)cc2)N1C(=O)c1ccc(C=NO[C@H](C)c2cn([C@H](CO)Cc3ccccc3)nn2)cc1`, the composite z-score in assay [1] is -0.02; in [2] it was 0.522; in assay [3], -0.0563; in assay [4] it was 0.674; in assay [5], 0.672; in [6], -0.0294. Further, the composite z-score in [7] was determined as 1.12; in [9], 0.517; in [10], 0.837. In addition, the z-score in assay [8] was 0.0599 (inactive).

For `Cc1cc2c(nc1C)CCCN2CC(O)CN1CCCc2nc(C)c(C)cc21`, the composite z-score in assay [1] turned out to be 0.472; in assay [2] it was 1.49; in assay [3], 0.178; in assay [4] it was 0.204; in assay [5] it was 0.4; in assay [6] it was 0.752. Moreover, the results for the composite z-score in [7], in assay [9] and in [10] were 0.998, 0.759 and 1.35, respectively. Moreover, the z-score in assay [8] was -0.0397 (inactive).

In the case of `CC(C)CON=C1[C@H]2CCn3c(=O)n(Cc4cc5c(cc4Cl)OCO5)c(=O)n3[C@H]2[C@H](O)[C@@H]2O[C@H]12`, the composite z-score was -0.293 in [1]; 0.493 in assay [2]; -0.079 in assay [3]; 0.258 in assay [4]; 0.394 in assay [5]; 0.142 in [6]. Further, the results for the composite z-score in assay [7], in [9] and in assay [10] were 0.497, 0.0082 and 0.235, respectively. For the same molecule, in [8], the z-score is 0.354 (inactive).

Turning to `COC(=O)[C@@H]1CC[C@@H](C)[C@H](c2ccc(Br)cc2)N1`, the composite z-score is -0.364 in [1]; -0.0471 in assay [2]; -0.163 in assay [3]; 0.321 in assay [4]; 0.0422 in assay [5]; -0.303 in [6]. Also, the composite z-score in [7] is -0.356; in [9], -0.199; in assay [10] it was -0.184. The z-score in [8] is -1.02 (inactive).

As to `CCOC(=O)[C@H](CC(C)C)NC(=O)CCC1CC(OC(=O)NCc2cccc3ccccc23)CC2(CCCC(COC(=O)NCCC(C)C)O2)O1` (stereo not given in full), the composite z-score in assay [1] was -0.403; in [2] it was 0.141; in assay [3], -0.0547; in assay [4] it was 0.176; in [5] it was 0.193; in assay [6], -0.0205. Also, the composite z-score in assay [7] was 0.602; in assay [9] it was -0.128; in assay [10], 0.003. Also, the z-score in assay [8] is 0.164 (inactive).

Take `C#CCCCON=C1[C@H]2CCn3c(=O)n(-c4ccccc4)c(=O)n3[C@H]2[C@H](O)[C@@H]2O[C@H]12`: the composite z-score in [1] is -0.306; in [2], 0.0575; in assay [3], -0.24; in assay [4], 0.201; in assay [5], 0.47; in [6], -0.0335. Further, the composite z-score was 0.478 in assay [7], 0.212 in [9] and -0.134 in [10]. Further, the z-score in assay [8] was -1.91 (inactive).

Consider `CC(=O)OC[C@H]1O[C@@H](ON=C(C)CCN2CCCc3nc(C)c(C)cc32)[C@H](OC(C)=O)[C@@H](OC(C)=O)[C@@H]1OC(C)=O`, for which the composite z-score in assay [1] is -0.63; in assay [2], 0.165; in assay [3], -0.127; in assay [4], 0.76; in assay [5], 1.41; in assay [6] it was 0.394. The composite z-score in [7] is 1.07; in assay [9] it was 0.139; in assay [10], -0.0618. Further, the z-score in [8] is 0.935 (inactive).

Take `CO[C@@H]1COC(=O)[C@H](CCSC)NC(=O)CC=C[C@@H](C)COC(=O)[C@H](C)NC(=O)CC=C[C@H]1C`: the composite z-score in assay [1] was -0.605; in assay [2] it was 1.03; in assay [3], -0.129; in assay [4], 0.347; in assay [5], 0.115; in assay [6] it was -0.343. Further, the composite z-score in [7] turned out to be 0.871; in assay [9] it was 0.457; in assay [10], 0.408. The z-score in assay [8] is -0.0159 (inactive).

For the molecule `Cn1c(=O)n2n(c1=O)[C@H]1[C@H](O)[C@@H]3O[C@@H]3C(=NOCc3ccccc3)[C@H]1CC2`, the composite z-score was -0.266 in assay [1]; 0.125 in assay [2]; -0.085 in [3]; -0.0229 in [4]; 0.0633 in [5]; -0.257 in assay [6]. Further, the composite z-score in [7] is 0.0977; in assay [9], -0.0977; in assay [10], -0.0088. Further, the z-score in [8] is -0.928 (inactive).

As for `CO[C@H]1COC(=O)CC=C[C@H](C)COC(=O)[C@@H](C)NC(=O)CC=C[C@@H]1C`, the composite z-score in assay [1] is -0.512; in assay [2] it was 1.94; in assay [3] it was -0.0996; in [4] it was 0.231; in assay [5], -0.0457; in assay [6], -0.79. For the same molecule, the composite z-score in assay [7] was 0.219; in assay [9], -0.214; in assay [10] it was 0.0794. Further, in assay [8], the z-score was 0.464 (inactive).
